Compound activity as filed in PubChem BioAssay.
In the library only some 0.76% were active in any assay of this set; here they are far more common.
PrP 5UTR inh – inhibition of PrP 5' UTR reporter expression. cell-based PrP 5' UTR mRNA reporter, plate reader. AID 488862. 0.35% of 340,000 active. inhibition, % (no concentration beside the values); in the data active means inhibition above about 52%; further: 0 = median of the neutral control wells
Rv3671c inh – inhibits the M. tuberculosis serine protease Rv3671c. P9WHR9. inhibition, % at 5.96 µM. 0.048% of 320,000 active. AID 2606; in the data active means inhibition above about 38%;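 further: extracellular domain of Rv3671c used as enzyme; 0% = enzyme with DMSO and 100% = no enzyme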
Target sequence (P9WHR9 whole entry, looked up, the tested form may be a part): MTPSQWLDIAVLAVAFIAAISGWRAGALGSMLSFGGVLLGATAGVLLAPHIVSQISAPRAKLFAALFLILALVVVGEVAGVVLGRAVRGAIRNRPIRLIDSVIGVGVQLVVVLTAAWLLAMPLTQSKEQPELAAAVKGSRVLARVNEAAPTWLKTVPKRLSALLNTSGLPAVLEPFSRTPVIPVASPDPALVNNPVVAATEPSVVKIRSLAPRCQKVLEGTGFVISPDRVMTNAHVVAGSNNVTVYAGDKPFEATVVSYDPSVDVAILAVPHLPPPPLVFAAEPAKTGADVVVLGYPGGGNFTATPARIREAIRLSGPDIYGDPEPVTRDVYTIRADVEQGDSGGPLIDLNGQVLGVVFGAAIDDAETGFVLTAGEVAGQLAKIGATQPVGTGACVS
FadD28 FP inh – inhibitors of Mycobacterium tuberculosis FadD28 bisubstrate binding; 0.22% of 360,000 active; FadD28 bisubstrate probe binding, fluorescence polarization; inhibition, % at 12.5 µM; in the data active means inhibition above about 8.5%, passing the limit was not always enough; inconclusive means no clear call, values can overlap the other calls
Mtb UGM inh – blocks M. tuberculosis UGM enzyme | inhibition, % at 10 µM | purified UGM, fluorescence polarization probe displacement | 0.06% of 320,000 active | AID 504406 | P9WIQ1; in the data active means inhibition above about 10%, passing the limit was not always enough; inconclusive means no clear call, values can overlap the other calls
BH1578 lux ind – inducers of Vibrio cholerae quorum light production without autoinducers | V. cholerae BH1578 lux reporter, luminescence, 6 h | activation, % at 18.7 µM | 0.16% of 350,000 active; in the data active means activation mostly above about 9.7%, no sharp cut-off; inconclusive means no clear call, values can overlap the other calls; inactive means mostly below about 3.7%
Mtb betalactam – beta-lactam sensitization of Mtb H37Rv; M. tuberculosis H37Rv growth with meropenem, percent inhibition; inhibition, % at 25 µM; 0.27% of 330,000 active; AID 434955; call rule not given here;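 further: growth measured after seven days incubation then overnight dye step; 0% = bacteria only wells and 100% = bacteria with antibiotic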
Active calls of the source: *; i = inactive; ? = inconclusive; . = not tested or not shown.

SMILES	PrP 5UTR inh	Rv3671c inh	FadD28 FP inh	Mtb UGM inh	BH1578 lux ind	Mtb betalactam
O=C(NNC(=O)C1CCN(S(=O)(=O)c2ccc(Cl)cc2)CC1)c1ccccc1	6.5	1.6	1.1	-1.7	-0.2	-1.3
Brc1ccccc1/C=N/Nc1ccc2ccccc2n1	-100.9	6.9	-2.0	3.6	-0.3	88.7
CCC(C)c1ccc(NC(=S)NCc2cccs2)cc1 (stereo not drawn)	-18.6	2.1	7.2	1.0	-0.4	80.1
CC(Cc1ccc(O)cc1)NCC(O)c1ccc(O)c(O)c1 (stereo not drawn)	.	.	8.2*	.	-5.0	.
CC/C(=N\NC(=O)c1ccccc1O)c1c(O)n(C2CCCCC2)c(=O)[nH]c1=O	-30.7	15.9	15.0*	-1.8	-1.0	4.7
CC1CC(C)CN(C(=O)COC(=O)c2ccc[nH]c2=O)C1 (stereo not drawn)	-2.5	-3.6	-1.3	-1.0	25.0*	7.3
CCOC(=O)/C(C#N)=C1\CC2CCC1(C)C2(C)C (stereo not drawn)	-2.4	0.7	-2.3	13.1*	.	-2.9
O=C(Nc1cccc(C(=O)N2CCCC2)c1)C1CC1	-15.4	.	-0.2	.	-1.0	.
C[C@H]1CCCCO[C@H](CN(C)CC2CCCCC2)[C@@H](C)CN([C@@H](C)CO)C(=O)c2cc(NS(=O)(=O)c3ccccc3)ccc2O1	.	.	-0.3	.	i	.
O=S(=O)(Nc1ccccc1Cl)c1cc(NC(=S)NCCN2CCOCC2)ccc1Cl	-22.2	-1.9	0.5	-1.4	-4.0	-2.1
Cc1ccc(NC(=O)CN2C(=O)S/C(=C/c3ccc(-c4cc(C(=O)O)ccc4C)o3)C2=O)cc1C	0.3	-12.6	14.4*	1.6	-1.0	71.4
COc1ccc(CCNS(=O)(=O)c2ccc(N3CCCC3=O)cc2)cc1	-17.4	0.5	-2.0	-0.7	0.7	1.4
O=Cc1ccccc1-n1cncn1	79.8*	-5.9	0.2	-0.3	-0.3	-3.4
C[C@H](CO)N1C[C@H](C)[C@@H](CN(C)S(=O)(=O)c2ccccc2F)Oc2ncc(C#Cc3cccnc3)cc2C1=O	.	.	-2.3	.	-2.1	.
Cn1nc(-c2ccccc2)c2nc3ccccc3nc21	-23.1	4.4	-1.6	28.3*	-0.2	26.2
Nc1ccc(S(=O)(=O)c2cc(O)c3ccccc3c2O)cc1	-20.1	.	9.5*	.	i	.
COc1cc(OC)c2c(O)c3c(c(-c4c5c(c(O)c6c(OC)cc(OC)cc46)CO[C@@H](C)[C@H]5O)c2c1)[C@H](O)[C@H](C)OC3	-6.9	9.3	10.2*	-0.1	0.1	-1.6
CCCCNC(=O)CN(c1cccc(F)c1)S(C)(=O)=O	-12.1	5.0	-0.2	0.3	-1.0	3.7
O=C(Nc1nnc(-c2ccccc2)o1)c1cccc(N2C(=O)CCC2=O)c1	-22.9	-5.5	-2.2	2.8	-2.6	-8.5
CC(=O)c1ccc2c(c1)C1C=CCC1C(c1ccc(S(=O)(=O)N3CCOCC3)cc1)N2 (stereo not drawn)	-19.1	9.2	-4.6	-1.5	-0.4	4.0
CN(C)c1ccc2cc(S(=O)(=O)O)cc(O)c2c1	3.4	.	19.3*	.	13.0	.
O=C(O)CCN1C(=O)/C(=C\c2ccc(-c3nc4ccccc4s3)o2)SC1=S	-21.6	-3.6	20.3*	-0.8	i	16.1
CCN1C(=O)NC(=O)/C(=C\c2cn(CC(=O)N3CCCCC3)c3ccccc23)C1=O	10.6	-17.6	3.2	40.6*	i	3.2
COc1[nH]c(/N=C/c2ccccc2)c(C#N)c1C#N	-14.9	15.8	27.6*	9.0	-0.2	-6.5
CCCCCCn1c(=O)n2n(c1=O)[C@@H]1CN(S(=O)(=O)c3ccc(C)cc3)C[C@]1(O)[C@@H](OC(=O)Nc1cccs1)C2	.	.	-4.8	.	0.5	.
SMILES	PrP 5UTR inh	Rv3671c inh	FadD28 FP inh	Mtb UGM inh	BH1578 lux ind	Mtb betalactam
COCC(C)n1c(SCC(=O)Nc2cccnc2Cl)nc2ccccc2c1=O (stereo not drawn)	.	.	-3.2	.	-9.1	.
CCOC(=O)C1=C(N)N2C(=O)CSC2=C(C(=O)OC)C1	-12.9	1.3	0.3	2.1	59.7*	-1.0
CC1=C(C(=O)N2CCOCC2)CC(CC(=O)NCc2cccc3ccccc23)C(=O)N1Cc1ccc(C(C)(C)C)cc1 (stereo not drawn)	.	.	-3.5	.	.	.
C=C(C)CSc1nc(N)cc(=O)[nH]1	-11.3	3.3	-0.6	1.5	16.7*	-11.3
COc1cccc(OC)c1C(=O)Nc1ccc2c3c(cccc13)CC2	-72.9	1.3	0.8	-0.3	16.7*	98.8
Nc1nnc(CC(=O)N/N=C/c2cc([N+](=O)[O-])cc(Br)c2O)s1	-17.0	6.7	36.6*	-1.3	0.4	3.5
O=C(CC1CCCCC1)NCC1CCCO1 (stereo not drawn)	-29.4	-7.2	-2.6	5.1	16.7*	-17.1
Cc1ccc(Cn2cnc3c(cnn3-c3ccc(F)cc3)c2=O)cc1	-15.7	2.1	-2.3	0.1	-0.3	-6.2
COc1cc(NC(=O)C2Cc3ccccc3CN2S(C)(=O)=O)cc(OC)c1 (stereo not drawn)	4.9	-1.5	-1.8	1.7	0.6	4.5
COc1cc2c(c(OC)c1OC)-c1ccc(O)cc1[C@@H](NC(C)=O)CC2	68.0*	-3.0	-0.7	-0.1	-0.4	-6.6
Cn1c(N/N=C/c2cccs2)cc(=O)n(C)c1=O	-9.8	3.8	-3.2	-1.7	33.3*	-4.8
Cc1ccc(S(=O)(=O)NC(=O)C2CCCCC2)cc1	-8.7	1.0	-2.0	0.0	-0.6	-0.7
Cc1c(Cl)cccc1NS(=O)(=O)c1ccc2c(c1)C1C=CCC1C(c1ccc(C(=O)O)cc1)N2 (stereo not drawn)	-32.5	10.1	27.7*	3.4	-0.1	1.4
Cc1cc(C(C)(C)C)cc(S(=O)(=O)Nc2ccc(O)c(C(=O)O)c2)c1C	-11.3	-2.9	-2.0	17.0*	i	.
CCC(Oc1ccccc1)C(=O)Nc1cc(Cl)ccc1-n1cncn1 (stereo not drawn)	-31.4	7.9	-5.1	.	-5.0	-9.1
N#C/C(=C/c1ccc(O)c(O)c1)c1nc2ccccc2[nH]1	-30.9	7.7	12.1*	-2.9	-0.6	1.7
CC1=NN(c2ccc([N+](=O)[O-])cc2)C(=O)C1	-22.5	.	13.8*	.	-5.9	.
COc1cc(OC)c(OC)cc1/C=C1/C(=O)N=C(N)N1C	-6.6	-7.8	1.1	-1.0	i	-0.8
COCCCN=C1NN=C(c2cc(C)n(-c3ccccc3F)c2C)CS1	21.5	2.0	-2.1	1.7	i	98.5
Cc1ccccc1OCCn1cc(C(=S)N2CCCC2)c2ccccc21	-18.5	-8.0	-1.6	10.6*	i	-9.9
CC1(c2ccc(OC(F)F)cc2)NC(=O)N(CC(=O)Nc2ccc3[nH]c(=O)[nH]c3c2)C1=O (stereo not drawn)	-26.9	-2.1	11.8*	-0.5	-1.4	-9.9
CC1(C(=O)N(c2ccccc2)C(C(=O)NC2CCCC2)c2ccccn2)CC(=O)N=C2C=CC=CN21 (stereo not drawn)	-18.9	-2.1	0.4	0.7	-0.6	-6.7
CC1(C)CC(Cc2nc(=S)[nH][nH]2)C(=O)O1 (stereo not drawn)	-18.9	-0.3	-3.3	-0.5	2.2	0.8
Cc1cc2c(ncn2C)c(NS(=O)(=O)c2ccccc2Cl)c1C	-25.6	-11.6	-0.8	-0.8	-2.1	0.3
